Shown are actives, neighbours in structure and some others; about 3.7% of the full set was active somewhere.
MazF activator = activators of E. coli MazEF toxin-antitoxin RNase, primary screen, biochemical, fluorescence, uHTS | FAM/BHQ RNA-DNA oligo cleavage fluorescence, 5 h | 350,000 tested, 0.32% active | activation, % at 20 µM; in the data active means activation above about 50%
Target sequence (P0AE70 whole entry, looked up): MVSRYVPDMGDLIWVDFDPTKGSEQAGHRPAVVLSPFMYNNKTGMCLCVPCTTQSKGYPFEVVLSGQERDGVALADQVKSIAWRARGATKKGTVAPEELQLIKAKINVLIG
Autofluor counter = counter-screen for toxin protease inhibitors: compound fluorescence; compound autofluorescence counterscreen, microsphere flow cytometry; active compounds read high; 360,000 tested, 3.1% active; AID 624483; fluorescence intensity (no concentration beside the values); in the data active means fluorescence intensity above about 16000; inconclusive means no clear call, values can overlap the other calls
BoNT A protease = BoNT/A light chain protease inhibitors, primary screen, biochemical, flow cytometry, MLPCN library. Botulinum neurotoxin type A light chain protease (Clostridium botulinum A str. ATCC 3502). inhibition, % at 10 µM. AID 588499, 2011. 360,000 tested, 0.17% active. multiplex microsphere protease substrate cleavage
Anthrax LF prot = Bacillus anthracis LF protease inhibitors, primary screen, biochemical, multiplex microsphere, MLPCN library | Lethal factor (Bacillus anthracis), P15917 | multiplex microsphere protease cleavage assay | inhibition, % at 10 µM | 360,000 tested, 0.12% active | AID 588501, 2011
BoNT F protease = BoNT/F light chain protease inhibitors, primary screen, biochemical, flow cytometry, MLPCN library; Multiplex microsphere protease cleavage assay; inhibition, % at 10 µM; 360,000 tested, 0.22% active; AID 588497, 2011; in the data active means inhibition above about 35%, passing the limit was not always enough; inconclusive means no clear call, values can overlap the other calls
A number is an active result. Unless noted, no stated cut-off is given here; in the data, active means inhibition above about 30%; inconclusive means no clear call, values can overlap the other calls; inactive means below that.

How did CCc1cc(C(=O)OC)c(N2C(=O)C3C4C=CC(C4)C3C2=O)s1 (stereo not drawn) do in these assays?
MazF activator: inactive; Autofluor counter: 23671; BoNT A protease: inactive; Anthrax LF prot: inactive; BoNT F protease: inactive

How did CCC(=O)Nc1ccccc1C(=O)NC1CCCCC1 do in these assays?
MazF activator: inactive; Autofluor counter: 21479; BoNT A protease: inactive; Anthrax LF prot: inactive; BoNT F protease: inactive

What do the screens show for `NC(c1ccccc1)c1csc(Nc2ccc(C(F)(F)F)cn2)n1` (stereo not drawn)?
Autofluor counter: inactive; BoNT A protease: inactive; Anthrax LF prot: inactive; BoNT F protease: inactive

How did Cc1nc2c(C(=O)NCc3ccccc3)c[nH]n2c(=O)c1Cl do in these assays?
MazF activator: inactive; Autofluor counter: 20750; BoNT A protease: inactive; Anthrax LF prot: inactive; BoNT F protease: inactive

How did O=C(NCc1ccccc1)c1cc(C2CCCCN2C(=O)c2ccccc2)on1 (stereo not drawn) do in these assays?
Autofluor counter: inactive; BoNT A protease: inactive; Anthrax LF prot: inactive; BoNT F protease: inactive

Results for Clc1ncccc1-c1nc2ccccc2n1Cc1ccccc1 ?
MazF activator: inactive; Autofluor counter: 20310; BoNT A protease: inconclusive; Anthrax LF prot: inactive; BoNT F protease: inactive

What do the screens show for `COC(=O)C1=C(C)N(C)C(=O)NC1c1cc(Cl)cc(Cl)c1OC` (stereo not drawn)?
MazF activator: inactive; Autofluor counter: 17435; BoNT A protease: inconclusive; Anthrax LF prot: inactive; BoNT F protease: inactive

How did COc1cccc2c1OCC/C2=N\NC(=O)COc1ccc(C)cc1 do in these assays?
MazF activator: inactive; Autofluor counter: inactive; BoNT A protease: inactive; Anthrax LF prot: inactive; BoNT F protease: inactive

What do the screens show for `C=CCn1c(SCCOc2ccc(OC)cc2)nnc1C(C)NC(=O)c1ccc(OC)cc1` (stereo not drawn)?
MazF activator: inactive; Autofluor counter: inactive; BoNT A protease: inactive; Anthrax LF prot: inactive; BoNT F protease: inactive

What do the screens show for `O=C(N/C(=C\c1ccc(Br)cc1)C(=O)N1CCOCC1)c1ccccc1Cl`?
MazF activator: inactive; Autofluor counter: inactive; BoNT A protease: inactive; Anthrax LF prot: inactive; BoNT F protease: inactive

What do the screens show for `CC1(C(=O)NS(=O)(=O)c2cccc(OC(F)F)c2)CCN1C(=O)C/C=C/c1ccccc1` (stereo not drawn)?
Autofluor counter: inactive; BoNT A protease: inactive; Anthrax LF prot: inactive; BoNT F protease: inactive

What do the screens show for `CCOC(=O)C1=C(C)OC(N)=C(C(=O)OCC)[C@@]12C(=O)N(CC(N)=O)c1ccccc12`?
MazF activator: inactive; Autofluor counter: inactive; BoNT A protease: inactive; Anthrax LF prot: inactive; BoNT F protease: inactive

What do the screens show for `Cc1cc(C(=O)Nc2ccccn2)cs1`?
MazF activator: inactive; Autofluor counter: 22600; BoNT A protease: inactive; Anthrax LF prot: inactive; BoNT F protease: inactive

Results for Cc1ccc(NC(=O)NC2C(NC(=O)Nc3ccc(C)cc3)N(C)C(=O)N2C)cc1 (stereo not drawn) ?
MazF activator: inactive; Autofluor counter: 18428; BoNT A protease: inconclusive; Anthrax LF prot: inactive; BoNT F protease: inactive

What do the screens show for `Cc1nnc(SCC(=O)Nc2nccs2)s1`?
MazF activator: inactive; Autofluor counter: 20118; BoNT A protease: inactive; Anthrax LF prot: inactive; BoNT F protease: inactive

Results for CC1(Oc2cccc(F)c2)CCN(Cc2ccc(-c3ccccc3)o2)C1 (stereo not drawn) ?
Autofluor counter: inactive; BoNT A protease: inactive; Anthrax LF prot: inactive; BoNT F protease: inactive

How did Cc1cccc(NC(=O)c2cc(S(=O)(=O)NCc3ccco3)ccc2F)c1C do in these assays?
MazF activator: inactive; Autofluor counter: 23011; BoNT A protease: inactive; Anthrax LF prot: inactive; BoNT F protease: inactive

Results for CCOC(=O)C1=C(C)N=C2SC(C(=O)OC)=CC(=O)N2C1c1cccc(OC)c1 (stereo not drawn) ?
MazF activator: inactive; Autofluor counter: 19879; BoNT A protease: inactive; Anthrax LF prot: inactive; BoNT F protease: inactive

What do the screens show for `COc1ccc(C(=O)N2CCCC(c3nc(-c4cccs4)no3)C2)cc1` (stereo not drawn)?
MazF activator: inactive; Autofluor counter: 19734; BoNT A protease: inactive; Anthrax LF prot: inactive; BoNT F protease: inactive

Results for COc1cccc(NS(=O)(=O)c2ccc(NC(C)=O)cc2)c1 ?
MazF activator: inactive; Autofluor counter: 23977; BoNT A protease: inconclusive; Anthrax LF prot: inactive; BoNT F protease: inactive

Results for FC(F)(F)/C(=N\P(=S)(N1CCOCC1)N1CCOCC1)N1CCOCC1 ?
MazF activator: inactive; Autofluor counter: 17852; BoNT A protease: inconclusive; Anthrax LF prot: inactive; BoNT F protease: inactive

What do the screens show for `COC(=O)c1ccc(NS(=O)(=O)c2cccc3cccnc23)cc1`?
MazF activator: inactive; Autofluor counter: 18372; BoNT A protease: inactive; Anthrax LF prot: inactive; BoNT F protease: inactive

What do the screens show for `COc1ccc(C(=O)c2oc3ccccc3c2N)cc1`?
MazF activator: inactive; Autofluor counter: 20810; BoNT A protease: inactive; Anthrax LF prot: inactive; BoNT F protease: inactive

What do the screens show for `CC(NC(=O)C1CCN(CCOc2ccc(Cl)cc2)CC1)c1cccc2ccccc12` (stereo not drawn)?
Autofluor counter: inactive; BoNT A protease: inactive; Anthrax LF prot: inactive; BoNT F protease: inactive

How did CO/N=C/c1ccc(N2CCN(C(=O)c3ccc(C)cc3)CC2)c([N+](=O)[O-])c1 do in these assays?
MazF activator: inactive; Autofluor counter: 24171; BoNT A protease: inactive; Anthrax LF prot: inactive; BoNT F protease: inactive

Results for Cc1c(C(=O)N2CCN(S(C)(=O)=O)CC2)oc2ccccc12 ?
MazF activator: inactive; Autofluor counter: 20670; BoNT A protease: inactive; Anthrax LF prot: inactive; BoNT F protease: inactive

What do the screens show for `CN1C(=O)N(C)C(NC(=O)Nc2ccccc2)C1NC(=O)Nc1ccccc1` (stereo not drawn)?
MazF activator: inactive; Autofluor counter: inactive; BoNT A protease: inactive; Anthrax LF prot: inactive; BoNT F protease: inactive

Results for Cc1ccc(C(=O)Nc2ncc(Cc3ccccc3)s2)o1 ?
MazF activator: inactive; Autofluor counter: 24322; BoNT A protease: inactive; Anthrax LF prot: inactive; BoNT F protease: inactive

How did CN1CCc2nc(SCC(=O)Nc3ccc(Cl)cc3)c(C#N)cc2C1 do in these assays?
MazF activator: inactive; Autofluor counter: inactive; BoNT A protease: inactive; Anthrax LF prot: inactive; BoNT F protease: inactive

How did O=C(COC(=O)Cn1[nH]c(=O)c2ccccc2c1=O)NNC(=O)c1ccc(Br)cc1 do in these assays?
MazF activator: inactive; Autofluor counter: inactive; BoNT A protease: inactive; Anthrax LF prot: inactive; BoNT F protease: inactive

Results for CC1(C(=O)NS(C)(=O)=O)CCN1C(=O)Cc1ccc(-c2ccccc2)cc1 (stereo not drawn) ?
Autofluor counter: inactive; BoNT A protease: inactive; Anthrax LF prot: inactive; BoNT F protease: inactive

How did Cc1oc2c(c1C(=O)Nc1ccc(C(=O)O)cc1)CCCC2 do in these assays?
MazF activator: inactive; Autofluor counter: 17117; BoNT A protease: inactive; Anthrax LF prot: inactive; BoNT F protease: inactive

Results for Cc1cc2cc(CN(CCCN3CCOCC3)C(=O)NC3CCCCC3)c(=O)[nH]c2cc1C ?
MazF activator: inactive; Autofluor counter: 23619; BoNT A protease: inactive; Anthrax LF prot: inactive; BoNT F protease: inactive
